{"source": "paper PMC11006913", "test_in_all_cases": "PBM; 200 nM protein, PBS", "details_in_all_cases": "dsDNA, one strand shown", "key": {"HOXD13 [1]": {"molecular_target": "HOXD13 (Homo sapiens, UniProt P35453 263-343, T313R)", "sequence (P35453 263-343 T313R)": "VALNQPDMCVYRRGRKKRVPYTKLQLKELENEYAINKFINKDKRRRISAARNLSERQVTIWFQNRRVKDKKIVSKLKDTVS"}, "HOXD13 [2]": {"molecular_target": "HOXD13 (Homo sapiens, UniProt P35453 263-343)", "sequence (P35453 263-343)": "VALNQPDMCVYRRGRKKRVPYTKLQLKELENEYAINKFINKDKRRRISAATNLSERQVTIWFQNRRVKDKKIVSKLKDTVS"}, "HOXD13 [3]": {"molecular_target": "HOXD13 (Homo sapiens, UniProt P35453 263-343, T313A)", "sequence (P35453 263-343 T313A)": "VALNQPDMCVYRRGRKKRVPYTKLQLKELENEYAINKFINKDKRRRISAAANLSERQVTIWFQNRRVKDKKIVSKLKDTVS"}}, "data": [{"sequence": "CAGTGGGG", "values": [{"measurement": "binding signal", "setting": "HOXD13 [1]", "result": "9.47 upbm affinity estimate (log intensity, higher = more binding, comparable within an allelic series)"}, {"measurement": "binding signal", "setting": "HOXD13 [2]", "result": "9.55 upbm affinity estimate (log intensity, higher = more binding, comparable within an allelic series)"}, {"measurement": "binding signal", "setting": "HOXD13 [3]", "result": "9.72 upbm affinity estimate (log intensity, higher = more binding, comparable within an allelic series)"}]}, {"sequence": "CAATAATC", "values": [{"measurement": "binding signal", "setting": "HOXD13 [1]", "result": "10.2 upbm affinity estimate (log intensity, higher = more binding, comparable within an allelic series)"}, {"measurement": "binding signal", "setting": "HOXD13 [2]", "result": "11.2 upbm affinity estimate (log intensity, higher = more binding, comparable within an allelic series)"}, {"measurement": "binding signal", "setting": "HOXD13 [3]", "result": "11.1 upbm affinity estimate (log intensity, higher = more binding, comparable within an allelic series)"}]}, {"sequence": "CCTGAAGG", "values": [{"measurement": "binding signal", "setting": "HOXD13 [1]", "result": "9.53 upbm affinity estimate (log intensity, higher = more binding, comparable within an allelic series)"}, {"measurement": "binding signal", "setting": "HOXD13 [2]", "result": "9.53 upbm affinity estimate (log intensity, higher = more binding, comparable within an allelic series)"}, {"measurement": "binding signal", "setting": "HOXD13 [3]", "result": "9.6 upbm affinity estimate (log intensity, higher = more binding, comparable within an allelic series)"}]}, {"sequence": "CGCCCCCA", "values": [{"measurement": "binding signal", "setting": "HOXD13 [1]", "result": "9.33 upbm affinity estimate (log intensity, higher = more binding, comparable within an allelic series)"}, {"measurement": "binding signal", "setting": "HOXD13 [2]", "result": "9.3 upbm affinity estimate (log intensity, higher = more binding, comparable within an allelic series)"}, {"measurement": "binding signal", "setting": "HOXD13 [3]", "result": "9.5 upbm affinity estimate (log intensity, higher = more binding, comparable within an allelic series)"}]}, {"sequence": "GCCGGTGA", "values": [{"measurement": "binding signal", "setting": "HOXD13 [1]", "result": "9.57 upbm affinity estimate (log intensity, higher = more binding, comparable within an allelic series)"}, {"measurement": "binding signal", "setting": "HOXD13 [2]", "result": "9.7 upbm affinity estimate (log intensity, higher = more binding, comparable within an allelic series)"}, {"measurement": "binding signal", "setting": "HOXD13 [3]", "result": "9.88 upbm affinity estimate (log intensity, higher = more binding, comparable within an allelic series)"}]}, {"sequence": "CCTACCCC", "values": [{"measurement": "binding signal", "setting": "HOXD13 [1]", "result": "9.51 upbm affinity estimate (log intensity, higher = more binding, comparable within an allelic series)"}, {"measurement": "binding signal", "setting": "HOXD13 [2]", "result": "9.51 upbm affinity estimate (log intensity, higher = more binding, comparable within an allelic series)"}, {"measurement": "binding signal", "setting": "HOXD13 [3]", "result": "9.59 upbm affinity estimate (log intensity, higher = more binding, comparable within an allelic series)"}]}, {"sequence": "CTGGCCCC", "values": [{"measurement": "binding signal", "setting": "HOXD13 [1]", "result": "9.44 upbm affinity estimate (log intensity, higher = more binding, comparable within an allelic series)"}, {"measurement": "binding signal", "setting": "HOXD13 [2]", "result": "9.38 upbm affinity estimate (log intensity, higher = more binding, comparable within an allelic series)"}, {"measurement": "binding signal", "setting": "HOXD13 [3]", "result": "9.45 upbm affinity estimate (log intensity, higher = more binding, comparable within an allelic series)"}]}, {"sequence": "CAGCGGGG", "values": [{"measurement": "binding signal", "setting": "HOXD13 [1]", "result": "9.37 upbm affinity estimate (log intensity, higher = more binding, comparable within an allelic series)"}, {"measurement": "binding signal", "setting": "HOXD13 [2]", "result": "9.58 upbm affinity estimate (log intensity, higher = more binding, comparable within an allelic series)"}, {"measurement": "binding signal", "setting": "HOXD13 [3]", "result": "9.58 upbm affinity estimate (log intensity, higher = more binding, comparable within an allelic series)"}]}, {"sequence": "CATGTATA", "values": [{"measurement": "binding signal", "setting": "HOXD13 [1]", "result": "10.3 upbm affinity estimate (log intensity, higher = more binding, comparable within an allelic series)"}, {"measurement": "binding signal", "setting": "HOXD13 [2]", "result": "10.8 upbm affinity estimate (log intensity, higher = more binding, comparable within an allelic series)"}, {"measurement": "binding signal", "setting": "HOXD13 [3]", "result": "11 upbm affinity estimate (log intensity, higher = more binding, comparable within an allelic series)"}]}, {"sequence": "GGCCCACC", "values": [{"measurement": "binding signal", "setting": "HOXD13 [1]", "result": "9.47 upbm affinity estimate (log intensity, higher = more binding, comparable within an allelic series)"}, {"measurement": "binding signal", "setting": "HOXD13 [2]", "result": "9.38 upbm affinity estimate (log intensity, higher = more binding, comparable within an allelic series)"}, {"measurement": "binding signal", "setting": "HOXD13 [3]", "result": "9.5 upbm affinity estimate (log intensity, higher = more binding, comparable within an allelic series)"}]}, {"sequence": "AGCCGGCC", "values": [{"measurement": "binding signal", "setting": "HOXD13 [1]", "result": "9.49 upbm affinity estimate (log intensity, higher = more binding, comparable within an allelic series)"}, {"measurement": "binding signal", "setting": "HOXD13 [2]", "result": "9.41 upbm affinity estimate (log intensity, higher = more binding, comparable within an allelic series)"}, {"measurement": "binding signal", "setting": "HOXD13 [3]", "result": "9.49 upbm affinity estimate (log intensity, higher = more binding, comparable within an allelic series)"}]}, {"sequence": "CCCTGGAG", "values": [{"measurement": "binding signal", "setting": "HOXD13 [1]", "result": "9.64 upbm affinity estimate (log intensity, higher = more binding, comparable within an allelic series)"}, {"measurement": "binding signal", "setting": "HOXD13 [2]", "result": "9.55 upbm affinity estimate (log intensity, higher = more binding, comparable within an allelic series)"}, {"measurement": "binding signal", "setting": "HOXD13 [3]", "result": "9.78 upbm affinity estimate (log intensity, higher = more binding, comparable within an allelic series)"}]}, {"sequence": "AAGGGGGG", "values": [{"measurement": "binding signal", "setting": "HOXD13 [1]", "result": "9 upbm affinity estimate (log intensity, higher = more binding, comparable within an allelic series)"}, {"measurement": "binding signal", "setting": "HOXD13 [2]", "result": "9.33 upbm affinity estimate (log intensity, higher = more binding, comparable within an allelic series)"}, {"measurement": "binding signal", "setting": "HOXD13 [3]", "result": "9.26 upbm affinity estimate (log intensity, higher = more binding, comparable within an allelic series)"}]}, {"sequence": "GCAAGACC", "values": [{"measurement": "binding signal", "setting": "HOXD13 [1]", "result": "9.62 upbm affinity estimate (log intensity, higher = more binding, comparable within an allelic series)"}, {"measurement": "binding signal", "setting": "HOXD13 [2]", "result": "9.57 upbm affinity estimate (log intensity, higher = more binding, comparable within an allelic series)"}, {"measurement": "binding signal", "setting": "HOXD13 [3]", "result": "9.69 upbm affinity estimate (log intensity, higher = more binding, comparable within an allelic series)"}]}, {"sequence": "ACCAGGGG", "values": [{"measurement": "binding signal", "setting": "HOXD13 [1]", "result": "9.62 upbm affinity estimate (log intensity, higher = more binding, comparable within an allelic series)"}, {"measurement": "binding signal", "setting": "HOXD13 [2]", "result": "9.61 upbm affinity estimate (log intensity, higher = more binding, comparable within an allelic series)"}, {"measurement": "binding signal", "setting": "HOXD13 [3]", "result": "9.9 upbm affinity estimate (log intensity, higher = more binding, comparable within an allelic series)"}]}, {"sequence": "CCGCCCGG", "values": [{"measurement": "binding signal", "setting": "HOXD13 [1]", "result": "9.44 upbm affinity estimate (log intensity, higher = more binding, comparable within an allelic series)"}, {"measurement": "binding signal", "setting": "HOXD13 [2]", "result": "9.37 upbm affinity estimate (log intensity, higher = more binding, comparable within an allelic series)"}, {"measurement": "binding signal", "setting": "HOXD13 [3]", "result": "9.62 upbm affinity estimate (log intensity, higher = more binding, comparable within an allelic series)"}]}, {"sequence": "AATAAACC", "values": [{"measurement": "binding signal", "setting": "HOXD13 [1]", "result": "10.6 upbm affinity estimate (log intensity, higher = more binding, comparable within an allelic series)"}, {"measurement": "binding signal", "setting": "HOXD13 [2]", "result": "11.8 upbm affinity estimate (log intensity, higher = more binding, comparable within an allelic series)"}, {"measurement": "binding signal", "setting": "HOXD13 [3]", "result": "11.6 upbm affinity estimate (log intensity, higher = more binding, comparable within an allelic series)"}]}, {"sequence": "CGCCCGCG", "values": [{"measurement": "binding signal", "setting": "HOXD13 [1]", "result": "9.5 upbm affinity estimate (log intensity, higher = more binding, comparable within an allelic series)"}, {"measurement": "binding signal", "setting": "HOXD13 [2]", "result": "9.42 upbm affinity estimate (log intensity, higher = more binding, comparable within an allelic series)"}, {"measurement": "binding signal", "setting": "HOXD13 [3]", "result": "9.59 upbm affinity estimate (log intensity, higher = more binding, comparable within an allelic series)"}]}, {"sequence": "CCTCCGCC", "values": [{"measurement": "binding signal", "setting": "HOXD13 [1]", "result": "9.44 upbm affinity estimate (log intensity, higher = more binding, comparable within an allelic series)"}, {"measurement": "binding signal", "setting": "HOXD13 [2]", "result": "9.44 upbm affinity estimate (log intensity, higher = more binding, comparable within an allelic series)"}, {"measurement": "binding signal", "setting": "HOXD13 [3]", "result": "9.54 upbm affinity estimate (log intensity, higher = more binding, comparable within an allelic series)"}]}, {"sequence": "CATCGGGC", "values": [{"measurement": "binding signal", "setting": "HOXD13 [1]", "result": "9.55 upbm affinity estimate (log intensity, higher = more binding, comparable within an allelic series)"}, {"measurement": "binding signal", "setting": "HOXD13 [2]", "result": "9.52 upbm affinity estimate (log intensity, higher = more binding, comparable within an allelic series)"}, {"measurement": "binding signal", "setting": "HOXD13 [3]", "result": "9.62 upbm affinity estimate (log intensity, higher = more binding, comparable within an allelic series)"}]}, {"sequence": "ATTACGAG", "values": [{"measurement": "binding signal", "setting": "HOXD13 [1]", "result": "10.5 upbm affinity estimate (log intensity, higher = more binding, comparable within an allelic series)"}, {"measurement": "binding signal", "setting": "HOXD13 [2]", "result": "11.7 upbm affinity estimate (log intensity, higher = more binding, comparable within an allelic series)"}, {"measurement": "binding signal", "setting": "HOXD13 [3]", "result": "11.4 upbm affinity estimate (log intensity, higher = more binding, comparable within an allelic series)"}]}, {"sequence": "GCTCGTAA", "values": [{"measurement": "binding signal", "setting": "HOXD13 [1]", "result": "10.6 upbm affinity estimate (log intensity, higher = more binding, comparable within an allelic series)"}, {"measurement": "binding signal", "setting": "HOXD13 [2]", "result": "11.9 upbm affinity estimate (log intensity, higher = more binding, comparable within an allelic series)"}, {"measurement": "binding signal", "setting": "HOXD13 [3]", "result": "11.7 upbm affinity estimate (log intensity, higher = more binding, comparable within an allelic series)"}]}, {"sequence": "CCGCCCTC", "values": [{"measurement": "binding signal", "setting": "HOXD13 [1]", "result": "9.56 upbm affinity estimate (log intensity, higher = more binding, comparable within an allelic series)"}, {"measurement": "binding signal", "setting": "HOXD13 [2]", "result": "9.65 upbm affinity estimate (log intensity, higher = more binding, comparable within an allelic series)"}, {"measurement": "binding signal", "setting": "HOXD13 [3]", "result": "9.66 upbm affinity estimate (log intensity, higher = more binding, comparable within an allelic series)"}]}, {"sequence": "CCTCATAA", "values": [{"measurement": "binding signal", "setting": "HOXD13 [1]", "result": "10.6 upbm affinity estimate (log intensity, higher = more binding, comparable within an allelic series)"}, {"measurement": "binding signal", "setting": "HOXD13 [2]", "result": "11.8 upbm affinity estimate (log intensity, higher = more binding, comparable within an allelic series)"}, {"measurement": "binding signal", "setting": "HOXD13 [3]", "result": "11.6 upbm affinity estimate (log intensity, higher = more binding, comparable within an allelic series)"}]}]}
